# Assay results as given in PubChem BioAssay (NCI).
# This is part of a sample that, as a whole, favours compounds with a hit. Of some 79,000 tested, about 15% had one in any assay. Calls of active or inactive are those of the source. No stated cut-off is given here; in the data, active means growth inhibition above about 70%; inactive means the rest.
# Test: NCI Yeast Anticancer Drug Screen. Data for the rad50 strain (AID 155);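 further: 0% = growth of vehicle-only cultures of the same strain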
# Conditions: S. cerevisiae rad50 strain growth inhibition; at 50.0 µM; hits give high values
# How it was run: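 Relative growth inhibition (compound vs vehicle) was measured in yeast with a defined repair-gene alteration.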
row,SMILES,growth inhibition
1,Cc1ccc(/C=C2\CCCC(CN3CCCCC3)C2=O)cc1 (stereo not drawn),75% (active)
2,Oc1ccc(CCCCCc2ccc(O)cc2)cc1,99.5% (active)
3,COC(=O)c1ccccc1CC(Cc1ccc2c(c1)CCC2)C(=O)OC (stereo not drawn),35% (inactive)
4,CN=C1NS(=O)(=O)c2ccccc21,15.8% (inactive)
5,CCCCC/C(=C/C=C/c1ccc(Cl)cc1)CN(C)C,99.5% (active)
6,O=S(=O)(O)c1ccc2c(c1)C1C(C3C2C2(Cl)C(Cl)=C(Cl)C3(Cl)C2(Cl)Cl)C2(Cl)C(Cl)=C(Cl)C1(Cl)C2(Cl)Cl (stereo not drawn),85.9% (active)
7,Cc1ccc(S(=O)(=O)N/N=C/c2oc(-c3cccc([N+](=O)[O-])c3)c(-c3cccc([N+](=O)[O-])c3)c2[N+](=O)[O-])cc1,86.7% (active)
8,CCN(CC)C(C)(C)C(=O)/C=C/c1ccc(Cl)cc1,2.2% (inactive)
9,Fc1ccc(NC(=S)SCc2ccc(Cl)c(Cl)c2)c(F)c1,98.5% (active)
10,CC[C@@]1(OP(=O)(O)O)C(=O)OCc2c1cc1n(c2=O)Cc2cc3ccccc3nc2-1,79.2% (active)
11,CC(C)C1=CC2=CCC3C(C)(C(=O)O)CCCC3(C)C2CC1 (stereo not drawn) (tested in a mixture with another compound),75.5% (active)
12,C=CCSc1nc2ccccc2c(=O)n1Cc1ccco1,-7.25% (inactive)
13,COC(=O)c1c(C)cccc1C1CN=NC12Cc1ccc(C)c(C)c1C2=O (stereo not drawn),61% (inactive)
14,CC(=O)N=C1N(/C=C2\C(=O)Oc3ccccc3C2=O)C(=O)/C(=C/c2cccc(Cl)c2Cl)N1C,-7.75% (inactive)
15,O=C1NC(CSSCC2NC(=O)N(c3ccccc3)C2=O)C(=O)N1c1ccccc1 (stereo not drawn),87.9% (active)
16,CCCCCCCCCCCCOP(=O)(N1CC1(C)C)N1CC1(C)C (stereo not drawn),72.7% (active)
17,Cc1cccc(/C=N/NC(=S)Nc2ccc(Cl)cc2)n1,70% (active)
18,CN1CCCCC1c1cc2c3ccccc3ccn2c1-c1ccccc1 (stereo not drawn),96.5% (active)
19,CN(Cc1ccccc1)CC(O)c1cc(-c2ccc(Cl)cc2)nc2ccccc12 (stereo not drawn),98.8% (active)
20,OC1CCN(c2c3ccccc3nc3ccccc23)CC1,12.2% (inactive)

row,SMILES,growth inhibition
1,CCC1=C(c2ccc(OC(C)=O)cc2)Cc2cc(OC(C)=O)ccc21,-4.5% (inactive)
2,Cc1cccc(C)c1NC(=O)CSC(N)=O,72.2% (active)
3,c1ccc([B-](c2ccccc2)(c2ccccc2)c2ccccc2)cc1,98.2% (active)
4,[Fe+2].c1cc[cH-]c1.c1ccc(-c2ccc[cH-]2)cc1,7.6% (inactive)
5,O=C(CC1(O)CCCCC1)OC1CCCC1,58.3% (inactive)
6,OC1(c2ccccc2)c2ccccc2Sc2ccccc21,99% (active)
7,CC(CN(C)C)C(=O)/C=C/c1ccc(C(C)C)cc1 (stereo not drawn),93.2% (active)
8,CSc1cccc(N2C(=O)C=CC2=O)c1,91.5% (active)
9,O=c1c2ccccc2nc(-c2ccccc2)n1NC(=S)Nc1ccc(Cl)cc1[N+](=O)[O-],23.1% (inactive)
10,COc1ccc(OC(C)=O)c2c1CCC=CC2=O,41.9% (inactive)
11,CC(=O)Nc1ccc2c(c1)Cc1cccc(F)c1-2,70.3% (active)
12,CCC(c1ccc(O)cc1)C(O)(CC)c1ccc(O)cc1 (stereo not drawn),46.4% (inactive)
13,Cn1c(-c2ccccc2)c(CCNC(=O)C2CCC2)c2ccccc21,81.2% (active)
14,FC(F)(F)c1ccccc1NC(=S)SCc1ccco1,93.7% (active)
15,O=[N+]([O-])C1=Cc2cc(Cl)ccc2OC1c1cccc2ccccc12 (stereo not drawn),80.5% (active)
16,NC(=O)c1c(Cl)nc2n1CCS2,13.8% (inactive)
17,CCCCCC(C)C1=NC(C)(C)CC(C)O1 (stereo not drawn),5.85% (inactive)
18,CCCCCCCCCCCCCCCCN(C)c1ccc(S(=O)(=O)O)cc1[N+](=O)[O-],85.5% (active)
19,O=C(c1cccnc1)N(C1CCCCC1)C1CCCCC1,2.25% (inactive)

# Test: NCI Yeast Anticancer Drug Screen. Data for the mec2-1 strain (AID 157)
# Conditions: S. cerevisiae mec2-1 strain, at 5.0 µM (retest, dose inferred, filed as 0.5), hits give high values
# How it was run: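 Using mec2-1 yeast: add compound, measure growth, express inhibition versus vehicle-treated cultures.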
row,SMILES,growth inhibition
1,Cc1ccc(/C=C2\CCCC(CN3CCCCC3)C2=O)cc1 (stereo not drawn),34% (inactive)
2,Oc1ccc(CCCCCc2ccc(O)cc2)cc1,15% (inactive)
3,COC(=O)c1ccccc1CC(Cc1ccc2c(c1)CCC2)C(=O)OC (stereo not drawn),12% (inactive)
4,CN=C1NS(=O)(=O)c2ccccc21,8% (inactive)
5,CCCCC/C(=C/C=C/c1ccc(Cl)cc1)CN(C)C,8% (inactive)
6,O=S(=O)(O)c1ccc2c(c1)C1C(C3C2C2(Cl)C(Cl)=C(Cl)C3(Cl)C2(Cl)Cl)C2(Cl)C(Cl)=C(Cl)C1(Cl)C2(Cl)Cl (stereo not drawn),-8% (inactive)
7,Cc1ccc(S(=O)(=O)N/N=C/c2oc(-c3cccc([N+](=O)[O-])c3)c(-c3cccc([N+](=O)[O-])c3)c2[N+](=O)[O-])cc1,17% (inactive)
8,CCN(CC)C(C)(C)C(=O)/C=C/c1ccc(Cl)cc1,-15% (inactive)
9,Fc1ccc(NC(=S)SCc2ccc(Cl)c(Cl)c2)c(F)c1,7% (inactive)
10,CC[C@@]1(OP(=O)(O)O)C(=O)OCc2c1cc1n(c2=O)Cc2cc3ccccc3nc2-1,33% (inactive)
11,CC(C)C1=CC2=CCC3C(C)(C(=O)O)CCCC3(C)C2CC1 (stereo not drawn) (tested in a mixture with another compound),-16% (inactive)
12,C=CCSc1nc2ccccc2c(=O)n1Cc1ccco1,25% (inactive)
13,COC(=O)c1c(C)cccc1C1CN=NC12Cc1ccc(C)c(C)c1C2=O (stereo not drawn),0% (inactive)
14,CC(=O)N=C1N(/C=C2\C(=O)Oc3ccccc3C2=O)C(=O)/C(=C/c2cccc(Cl)c2Cl)N1C,12% (inactive)
15,O=C1NC(CSSCC2NC(=O)N(c3ccccc3)C2=O)C(=O)N1c1ccccc1 (stereo not drawn),11% (inactive)
16,CCCCCCCCCCCCOP(=O)(N1CC1(C)C)N1CC1(C)C (stereo not drawn),2% (inactive)
17,Cc1cccc(/C=N/NC(=S)Nc2ccc(Cl)cc2)n1,0% (inactive)
18,CN1CCCCC1c1cc2c3ccccc3ccn2c1-c1ccccc1 (stereo not drawn),62% (inactive)
19,CN(Cc1ccccc1)CC(O)c1cc(-c2ccc(Cl)cc2)nc2ccccc12 (stereo not drawn),2% (inactive)
20,OC1CCN(c2c3ccccc3nc3ccccc23)CC1,7% (inactive)

row,SMILES,growth inhibition
1,CCC1=C(c2ccc(OC(C)=O)cc2)Cc2cc(OC(C)=O)ccc21,-13% (inactive)
2,Cc1cccc(C)c1NC(=O)CSC(N)=O,-1% (inactive)
3,c1ccc([B-](c2ccccc2)(c2ccccc2)c2ccccc2)cc1,-4% (inactive)
4,[Fe+2].c1cc[cH-]c1.c1ccc(-c2ccc[cH-]2)cc1,-2% (inactive)
5,O=C(CC1(O)CCCCC1)OC1CCCC1,-1% (inactive)
6,OC1(c2ccccc2)c2ccccc2Sc2ccccc21,6% (inactive)
7,CC(CN(C)C)C(=O)/C=C/c1ccc(C(C)C)cc1 (stereo not drawn),6% (inactive)
8,CSc1cccc(N2C(=O)C=CC2=O)c1,49% (inactive)
9,O=c1c2ccccc2nc(-c2ccccc2)n1NC(=S)Nc1ccc(Cl)cc1[N+](=O)[O-],-7% (inactive)
10,COc1ccc(OC(C)=O)c2c1CCC=CC2=O,24% (inactive)
11,CC(=O)Nc1ccc2c(c1)Cc1cccc(F)c1-2,6% (inactive)
12,CCC(c1ccc(O)cc1)C(O)(CC)c1ccc(O)cc1 (stereo not drawn),-10% (inactive)
13,Cn1c(-c2ccccc2)c(CCNC(=O)C2CCC2)c2ccccc21,14% (inactive)
14,FC(F)(F)c1ccccc1NC(=S)SCc1ccco1,1% (inactive)
15,O=[N+]([O-])C1=Cc2cc(Cl)ccc2OC1c1cccc2ccccc12 (stereo not drawn),97% (active)
16,NC(=O)c1c(Cl)nc2n1CCS2,0% (inactive)
17,CCCCCC(C)C1=NC(C)(C)CC(C)O1 (stereo not drawn),-51% (inactive)
18,CCCCCCCCCCCCCCCCN(C)c1ccc(S(=O)(=O)O)cc1[N+](=O)[O-],37% (inactive)
19,O=C(c1cccnc1)N(C1CCCCC1)C1CCCCC1,-2% (inactive)
